Most compounds without a hit are left out; they make up all but 19% or so of the library.
HT1080-NT tox – qHTS for induction of synthetic lethality in tumor cells producing 2HG: qHTS for the HT-1080-NT fibrosarcoma cell line; HT-1080-NT fibrosarcoma viability, CellTiter-Glo ATP luminescence, 48 h; Potency, µM (titrated, usually from 46.1 µM), usual class: cytotoxic; actives 1.6% (n = 360,000);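 further: NT is the 2HG producing partner of a matched IDH1 knockdown line; nearly all actives have a fitted effect of over 55% in size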
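A 48-hour cytotoxicity screen used HT-1080-NT cells plated 2 hours before compound delivery. ATP-based CellTiter-Glo luminescence measured viability, normalized to DMSO and no-cell controls.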
IL1B secr inh – qHTS for Inhibitors of Inflammasome Signaling: IL-1-beta AlphaLISA Primary Screen; THP-1 LPS/ATP IL-1B secretion, AlphaLISA, 16 h; stronger effect = lower value; activity change, % at 57.5 µM; actives 4.7% (n = 360,000); in the data active means activity change below about -50%; inconclusive means mostly about -30% to -49%
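Secreted IL-1B measured by AlphaLISA bead assay after 16 h compound exposure of THP-1 cells; compounds (final up to 57.5 uM) added 1 h before LPS (250 ng/mL) and ATP (1.25 mM) stimulation; lower signal means less secretion.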
ELG1 repair inh – qHTS screen for small molecules that inhibit ELG1-dependent DNA repair in human embryonic kidney (HEK293T) cells expressing luciferase-tagged ELG1; HEK293T ELG1-luciferase reporter, luminescence, 16 h; DNA damage induced by 5-fluorouridine; Potency, µM (top dose mostly 46.1 µM), most hits filed as inhibitors; actives 2.3% (n = 330,000); AID 504467, 2011; further: nearly all actives have a fitted effect of over 55% in size
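Quantitative HTS, concentration-response format. 2,000 cells/well co-treated with 5-fluorouridine and compound, 16 hr in 5% CO2 at 37 °C; ONE-Glo luminescence read after 30 min.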
DT40 TDP1 CPT – qHTS for Inhibitors of human tyrosyl-DNA phosphodiesterase 1 (TDP1): qHTS in cells in presence of CPT. chicken DT40 Tdp1-/-;hTDP1 cells + 20 nM CPT, ATP luminescence, 48 h. Potency, µM (titrated, usually from 46.2 µM), most hits filed as inhibitors. actives 12% (n = 420,000). AID 686979, 2013; further: nearly all actives have a fitted effect of over 55% in size
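Cell growth measured by CellTiter-Glo luminescence after a minimum 48 h, 37 C compound exposure with 20 nM CPT in Tdp1-knockout DT40 cells stably expressing hTDP1, seeded 400/well; qHTS titration format.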
TDP1 cell noCPT – qHTS for Inhibitors of human tyrosyl-DNA phosphodiesterase 1 (TDP1): qHTS in cells in absence of CPT; DT40 Tdp1-/- hTDP1 cells, no CPT, ATP luminescence, 48 h; Potency, µM (doses to about 46.2 µM), actives largely listed as inhibitors; actives 15% (n = 420,000); AID 686978, 2013; further: nearly all actives have a fitted effect of over 55% in size
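Camptothecin absent (DMSO only). Human TDP1-complemented DT40 knockout cells, 400 cells/well, 37 °C for minimum 48 hr; ATP measured via CellTiter-Glo, 30 min dark incubation, luminescence.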
HT1080 IDH1KD tx – qHTS for induction of synthetic lethality in tumor cells producing 2HG: qHTS for the HT-1080-IDH1KD cell line; HT-1080 IDH1 knockdown viability, ATP luminescence, 48 h; Potency, µM (titrated, usually from 46.1 µM), actives largely listed as cytotoxic; actives 2% (n = 360,000)
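IDH1KD HT-1080 cells, 750/well, RPMI + 5% FBS; compound pinned after 2 h settling; 48 h, 37 °C; CellTiter-Glo luminescence; % activity normalised to DMSO and no-cell wells; curves fitted, classed by r2 and efficacy.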
ELG1 FLuc counter – qHTS screen for small molecules that inhibit ELG1-dependent DNA repair: Hit Confirmation in Cell-Based Luciferin Assay; shares compounds with ELG1 repair inh; Potency, µM (top dose mostly 46.1 µM), actives largely listed as inhibitors; cell-free firefly luciferase luminescence counter-screen, ViewLux; actives 3% (n = 350)
ELG1 Luc conf – HTS assay for small molecules that inhibit ELG1-dependent DNA repair in human embryonic kidney (HEK293T) cells expressing luciferase-tagged ELG1: Hit Confirmation. AID 624248, 2012. shares compounds with ELG1 repair inh. HEK293T ELG1-luciferase levels, luminescence; cells co-treated with 5-fluorouridine. Potency, µM (top dose mostly 46.1 µM), most hits filed as inhibitors. actives 68% (n = 670); further: nearly all actives have a fitted effect of over 55% in size
Target sequence (Q96QE3 whole entry, looked up): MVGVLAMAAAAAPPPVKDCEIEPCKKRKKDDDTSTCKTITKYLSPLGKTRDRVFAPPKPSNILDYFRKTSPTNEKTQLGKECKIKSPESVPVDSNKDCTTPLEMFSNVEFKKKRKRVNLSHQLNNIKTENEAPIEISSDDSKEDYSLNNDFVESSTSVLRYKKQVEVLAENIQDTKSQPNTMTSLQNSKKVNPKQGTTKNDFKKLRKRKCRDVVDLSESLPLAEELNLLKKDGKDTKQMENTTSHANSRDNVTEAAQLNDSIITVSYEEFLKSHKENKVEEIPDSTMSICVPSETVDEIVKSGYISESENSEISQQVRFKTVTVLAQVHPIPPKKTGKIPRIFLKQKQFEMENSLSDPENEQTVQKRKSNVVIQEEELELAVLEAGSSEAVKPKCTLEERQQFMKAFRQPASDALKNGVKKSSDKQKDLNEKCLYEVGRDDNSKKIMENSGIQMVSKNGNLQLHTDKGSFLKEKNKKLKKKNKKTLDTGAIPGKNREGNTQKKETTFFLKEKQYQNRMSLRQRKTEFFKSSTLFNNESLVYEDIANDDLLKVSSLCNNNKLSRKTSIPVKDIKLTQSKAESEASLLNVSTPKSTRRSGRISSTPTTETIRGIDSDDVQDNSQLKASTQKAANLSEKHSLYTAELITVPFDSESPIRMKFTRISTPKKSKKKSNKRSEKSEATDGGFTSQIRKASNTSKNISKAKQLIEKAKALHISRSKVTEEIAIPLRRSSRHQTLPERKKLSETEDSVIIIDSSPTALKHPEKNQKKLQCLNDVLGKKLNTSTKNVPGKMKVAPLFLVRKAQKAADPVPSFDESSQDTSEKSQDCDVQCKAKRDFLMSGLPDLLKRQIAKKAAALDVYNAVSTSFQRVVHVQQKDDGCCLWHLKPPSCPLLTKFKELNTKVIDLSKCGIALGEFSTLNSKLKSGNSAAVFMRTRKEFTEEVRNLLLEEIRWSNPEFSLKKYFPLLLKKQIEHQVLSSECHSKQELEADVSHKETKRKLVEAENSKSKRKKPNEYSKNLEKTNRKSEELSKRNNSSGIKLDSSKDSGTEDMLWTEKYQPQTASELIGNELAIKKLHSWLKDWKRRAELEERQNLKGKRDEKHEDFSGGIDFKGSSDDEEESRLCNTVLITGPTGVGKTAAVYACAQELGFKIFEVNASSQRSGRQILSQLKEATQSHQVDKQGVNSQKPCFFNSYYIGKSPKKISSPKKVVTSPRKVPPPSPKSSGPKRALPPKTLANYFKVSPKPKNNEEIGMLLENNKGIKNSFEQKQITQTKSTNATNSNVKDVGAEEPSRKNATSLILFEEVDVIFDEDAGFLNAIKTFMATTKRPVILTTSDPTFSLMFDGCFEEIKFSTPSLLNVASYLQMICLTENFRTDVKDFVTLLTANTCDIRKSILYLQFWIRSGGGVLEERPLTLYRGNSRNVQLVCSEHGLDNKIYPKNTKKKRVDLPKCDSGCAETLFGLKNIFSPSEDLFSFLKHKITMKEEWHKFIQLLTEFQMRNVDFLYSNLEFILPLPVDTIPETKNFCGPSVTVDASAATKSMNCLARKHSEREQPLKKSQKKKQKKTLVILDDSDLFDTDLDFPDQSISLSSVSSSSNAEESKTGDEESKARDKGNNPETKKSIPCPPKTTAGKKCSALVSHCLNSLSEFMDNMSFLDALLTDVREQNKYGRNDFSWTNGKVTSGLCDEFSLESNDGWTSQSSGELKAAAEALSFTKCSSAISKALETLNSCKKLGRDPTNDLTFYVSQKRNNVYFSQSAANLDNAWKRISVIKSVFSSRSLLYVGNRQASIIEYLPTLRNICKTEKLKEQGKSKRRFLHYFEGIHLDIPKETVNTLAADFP
ELG1 MMS Luc – MMS-stimulated human ELG1 repair inhibition, confirmed | shares compounds with ELG1 repair inh | HEK293T luciferase-tagged ELG1 level, MMS stimulated | Potency, µM (series often up to 46.1 µM), hits mostly inhibitors | actives 53% (n = 670) | AID 624249; further: nearly all actives have a fitted effect of over 60% in size
ELG1 5FU viab – qHTS screen for small molecules that inhibit ELG1-dependent DNA repair: Hit Confirmation with 5FU Viability; shares compounds with ELG1 repair inh; cell viability with 5-FU, ELG1-dependent repair; Potency, µM (highest dose often 46.1 µM), actives largely listed as cytotoxic; 670 tested, under 10 active;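 further: ELG1-luc HEK293T cells cotreated with 5-fluorouridine at 10 µM final; viability measured 16 h after compound addition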
ELG1 MMS cell – qHTS screen for small molecules that inhibit ELG1-dependent DNA repair: Hit Confirmation with MMS Viability; actives 33% (n = 670); shares compounds with ELG1 repair inh; Cell viability with MMS, ELG1-dependent DNA repair; Potency, µM (titrated, usually from 46.1 µM), hits mostly cytotoxic;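 further: ELG1-luc HEK293T cells co-treated with 10 µM MMS; viability read 16 h after compound addition; nearly all actives have a fitted effect of over 60% in size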
ELG1 unstim viab – qHTS screen for small molecules that inhibit ELG1-dependent DNA repair: Hit Confirmation with Unstimulated Viability Assay; shares compounds with ELG1 repair inh; cell viability counter-screen, unstimulated, luminescence; Potency, µM (top dose mostly 45.9 µM), most hits filed as cytotoxic; actives 8% (n = 900);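 further: compound exposure lasted 16 hours before reading; nearly all actives have a fitted effect of over 55% in size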
FLuc biochem – qHTS screen for small molecules that inhibit ELG1-dependent DNA repair: Hit Confirmation in Biochemical Luciferin Assay | AID 624253, 2012 | shares compounds with ELG1 repair inh | actives 10% (n = 350) | purified firefly luciferase, luminescence counter-screen | Potency, µM (top dose mostly 57.5 µM), usual class: inhibitors
A number is an active result; n = inactive; u = inconclusive; x = not tested or not shown. Unless noted, the call rests on the fitted dose curve; in most records, active means well fitted curve in the direction sought with a large enough effect; inconclusive means small, poorly fitted or top-dose-only effect, or another doubt; inactive means no such curve, though single readings can be large; an effect the other way counts as inactive or inconclusive.

SMILES	HT1080-NT tox	IL1B secr inh	ELG1 repair inh	DT40 TDP1 CPT	TDP1 cell noCPT	HT1080 IDH1KD tx	ELG1 Luc conf	ELG1 MMS Luc	ELG1 5FU viab	ELG1 MMS cell	ELG1 unstim viab	others
COc1ccc(CCNc2oc(-c3ccc(C)cc3)nc2C#N)cc1OC	n	n	n	u	u	n	x	x	x	x	x
Cc1noc(/C=C/c2ccco2)c1S(=O)(=O)N1CCC(C(=O)N(C)Cc2ccccc2)CC1	n	u	4.61µM	u	n	n	3.15µM	n	u	n	n
Oc1ccccc1-c1nc2ccccc2nc1-c1ccccc1	n	n	u	u	u	n	x	x	x	x	x
COc1ccc(OCCN2CCN(C(=O)c3ccc(OC)cc3)CC2)cc1	u	n	3.26µM	n	n	n	u	7.05µM	n	7.91µM	n
CCc1cc2cc(C(=O)N3CCN(c4ccccc4)CC3)sc2s1	n	n	n	n	u	n	x	x	x	x	x
Cc1oc(-c2ccc(C(=O)NCc3cccc(F)c3)cc2)nc1COc1ccccc1	x	x	x	n	n	x	x	x	x	x	x
CC1(C(=O)NS(=O)(=O)Cc2ccccc2)CCN1C(=O)Cc1ccccc1Cl (stereo not given)	n	n	x	n	n	n	x	x	x	x	x
COc1cccc(NC(=S)NNC(=O)C(C)n2nc(C)c([N+](=O)[O-])c2C)c1 (stereo not given)	n	n	n	n	n	n	x	x	x	x	x
Cc1ccc(CNC(=O)C2COc3ccccc3C2)cc1 (stereo not given)	x	x	x	n	n	x	x	x	x	x	x
COC(=O)c1cc(OC)c(=O)c2c(OC)c(OC)ccc2c1	x	x	x	n	n	x	x	x	x	x	x
COc1ccccc1N1CCN(CC(=O)Nc2ccccc2C(=O)NC(C)c2ccccc2)CC1 (stereo not given)	n	n	2.91µM	14.6µM	18.4µM	n	7.91µM	n	u	n	u
COc1ccc(-c2ccc(=O)n(CC(=O)Nc3cc(OC)ccc3OC)n2)cc1	x	x	x	n	n	x	x	x	x	x	x
O=C(c1cc(-c2cccs2)nc2ccccc12)N1CCN(c2ccccc2)CC1	n	n	u	u	u	u	x	x	x	x	x
CC1(C)Cc2nc3nc(SCC(=O)NCCc4ccccc4)n(-c4ccccc4)c(=O)c3cc2CO1	n	n	4.6µM	n	n	n	u	n	u	n	u
COc1ccc(C(CCN2CCN(c3ccccc3)CC2)c2c(OC)cc(OC)c3c(-c4ccccc4)cc(=O)oc23)cc1 (stereo not given)	n	n	n	u	u	n	x	x	x	x	x
NC(=O)C1CCN(c2ccc(S(=O)(=O)N3CCC(Cc4ccccc4)CC3)cn2)CC1	n	n	u	u	13µM	n	n	1.99µM	n	2.5µM	u
CCOc1ccc(CC(=O)Nc2ccc(NC(=O)c3ccco3)cc2)cc1OCC	n	u	2.31µM	u	n	11.6µM	u	0.0628µM	n	0.0705µM	n
CCOC(=O)c1c(C)[nH]c(C(=O)Nc2cc(OCC)c(N3CCOCC3)cc2OCC)c1C	n	n	4.6µM	u	u	n	5.6µM	n	u	n	n
COc1ccc(Cc2nc3ccc(C(=O)N(C)Cc4nccs4)cc3o2)cc1OC	n	n	4.11µM	10.3µM	u	n	u	2.23µM	n	7.91µM	u
Cc1c(OCc2ccc([N+](=O)[O-])cc2)ccc2c3c(c(=O)oc12)CCC3	n	n	u	n	u	n	x	x	x	x	n
CCN1C(=O)CC(c2ccccc2)CC1=O	n	n	n	n	n	n	x	x	x	x	x
CCOCCCNC(=O)C1CCN(c2cc(C)nc3c(-c4ccc(OC)c(OC)c4)c(C)nn23)CC1	n	n	2.6µM	n	u	n	u	n	u	n	n
Nc1ncc([N+](=O)[O-])c(N2CCCCCC2)n1	n	n	2.31µM	u	n	n	4.45µM	12.5µM	n	n	n
Cc1sc2ncnc(N3CCC(C(=O)N(C)CC(=O)Nc4ccc(Cl)c(C(F)(F)F)c4)CC3)c2c1C	u	-55	3.7µM	u	15µM	16µM	7.1µM	7.1µM	u	u	u	ELG1 FLuc counter=u;FLuc biochem=n
